These results are taken from ChEMBL document CHEMBL4808148, “HDAC6 screening dataset using tau-based substrate in an enzymatic assay yields selective inhibitors and activators” (2021).

As usually defined, the inhibition is the relative decrease from the control value, in per cent.

Screen size: about 5,600 compounds; about 390 (7%) showed an effect of 50% or more. For the sample, strong results were picked, then their nearest neighbours and some compounds at random. Starred links: 1 amine or outer side, 2 acyl side, 3 side chain; linkers in the order of their positions; H or OH if unused. Positions of bridges follow the written chain, without caps; N, C: chain ends. Residues, ends and D or L forms follow the SMILES beside them. X5 = O=C(CCC[*:2])[*:1]

In the experiment the target is T1, Protein deacetylase HDAC6 (Homo sapiens) (UniProt Q9UBN7).
T1 sequence (whole entry): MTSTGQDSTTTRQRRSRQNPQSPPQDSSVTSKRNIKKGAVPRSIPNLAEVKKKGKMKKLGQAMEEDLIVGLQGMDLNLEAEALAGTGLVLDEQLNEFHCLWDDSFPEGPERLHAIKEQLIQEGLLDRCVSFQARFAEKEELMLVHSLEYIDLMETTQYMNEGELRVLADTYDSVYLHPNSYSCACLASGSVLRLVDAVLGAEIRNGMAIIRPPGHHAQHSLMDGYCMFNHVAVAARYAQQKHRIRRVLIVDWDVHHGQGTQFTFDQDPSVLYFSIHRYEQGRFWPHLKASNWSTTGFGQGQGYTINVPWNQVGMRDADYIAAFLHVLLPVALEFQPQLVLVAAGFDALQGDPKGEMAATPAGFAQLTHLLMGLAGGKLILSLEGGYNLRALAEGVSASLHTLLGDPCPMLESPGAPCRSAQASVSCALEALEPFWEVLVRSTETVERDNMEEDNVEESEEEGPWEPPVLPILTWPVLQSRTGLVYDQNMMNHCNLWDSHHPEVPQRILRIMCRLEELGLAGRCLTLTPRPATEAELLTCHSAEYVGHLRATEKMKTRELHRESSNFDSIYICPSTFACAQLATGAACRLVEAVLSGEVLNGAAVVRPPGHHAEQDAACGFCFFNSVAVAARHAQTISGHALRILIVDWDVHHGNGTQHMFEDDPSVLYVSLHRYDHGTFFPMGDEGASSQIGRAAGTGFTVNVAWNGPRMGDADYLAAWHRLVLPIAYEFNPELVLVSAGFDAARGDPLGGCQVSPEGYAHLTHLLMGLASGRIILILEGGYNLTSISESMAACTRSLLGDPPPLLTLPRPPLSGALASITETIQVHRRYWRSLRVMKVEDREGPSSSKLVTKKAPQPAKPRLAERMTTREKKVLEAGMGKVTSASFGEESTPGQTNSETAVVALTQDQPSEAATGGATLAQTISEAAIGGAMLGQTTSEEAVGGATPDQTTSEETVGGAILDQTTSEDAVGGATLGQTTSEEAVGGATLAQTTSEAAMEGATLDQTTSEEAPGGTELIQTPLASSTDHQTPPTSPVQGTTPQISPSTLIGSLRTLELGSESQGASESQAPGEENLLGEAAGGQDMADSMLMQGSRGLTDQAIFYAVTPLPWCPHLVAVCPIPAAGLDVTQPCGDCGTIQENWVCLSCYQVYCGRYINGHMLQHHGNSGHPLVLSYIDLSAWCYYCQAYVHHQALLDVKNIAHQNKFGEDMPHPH
As to conditions: at 10 µM.
`CCN(CC)CCOC(=O)C1(c2ccc([N+](=O)[O-])cc2)CCCC1`: the inhibition is 17.3%. As to `O=C(Nc1ccc(OC(F)(F)F)cc1)c1sccc1NCc1ccnc2ccccc12`, the inhibition came out at 18.5%.

Take `CCc1cc2c(c(CC)n1)CCC(=O)N2Cc1ccc(-c2ccccc2-c2nnn[nH]2)cc1`: the inhibition was 0.45%. Next, `CC(=O)/N=c1/sc(S(N)(=O)=O)nn1C`: -2.26%; `Cc1ccc(O)c(/N=N/c2ccccc2)n1`: 102%; `COc1cc(C[C@@H]2NCCc3cc(O)c(O)cc32)cc(OC)c1OC`: 3.77%. For `CCOC(=O)Nc1ccc2c(c1)N(C(=O)CN(CC)CC)c1ccccc1CC2` the value was 18.9%. For `C[C@@H]([C@@H](O)c1ccc(O)cc1)N1CCC(O)(c2ccccc2)CC1` the value was 14.2%; for `CCOc1ccccc1C(=O)O`, 0.84%.

Turning to `O=c1c(-c2ccc(O)cc2)coc2c(C3OC(CO)C(O)C(O)C3O)c(O)ccc12` (centres undefined), the inhibition was 5.48%. As for `CC(=O)c1ccc2c(c1)N(CCCN1CCC(CCO)CC1)c1ccccc1S2`, the inhibition was 76.9%. For `Cn1c(=O)n(-c2ccc(C(C)(C)C#N)cc2)c2c3cc(-c4cnc5ccccc5c4)ccc3ncc21`, the inhibition came out at -9.93%. With `NC(N)=O`, the inhibition was found to be 5.48%. For `C=C1/C(=C\C=C2/CCC[C@]3(C)[C@@H]([C@H](C)/C=C/[C@@H](O)C4CC4)CC[C@@H]23)C[C@@H](O)C[C@@H]1O` the value was 1.78%. Next, `CCc1cn([C@H]2C[C@H](O)[C@@H](CO)O2)c(=O)[nH]c1=O`: -6.76%; `COc1ccc(S(=O)(=O)Nc2cccnc2Nc2ccc(O)cc2)cc1`: 34.3%; `CC(C)(C)c1ccc(-c2nc3c(N4CCN(Cc5ccc6nccnc6c5)CC4)cccc3[nH]2)cc1`: 110%. As to `C[C@H]1[C@H](C)CC[C@]2(C(=O)O)CC[C@]3(C)C(=CC[C@@H]4[C@@]5(C)C[C@@H](O)[C@H](O)C(C)(C)[C@@H]5CC[C@]43C)[C@H]12`, the inhibition is -2.75%. For `COc1oc(=O)c2cc(N)ccc2c1Cl` the value was 22.8%. With `CC[C@H](C)[C@@H]1NC(=O)[C@H](Cc2ccc(OC)cc2)NC(=O)CCCSC[C@@H](C(=O)N2CCC[C@H]2C(=O)N[C@@H](CC(C)C)C(=O)NCC(N)=O)NC(=O)[C@H](CC(N)=O)NC(=O)[C@H](CCC(N)=O)NC1=O` (Y(Me)IQNCPLG-NH2; linker N-5 via X5), the inhibition is 11%. In the case of `Nc1ncnc2c1nc(Br)n2[C@@H]1O[C@@H]2COP(=O)(O)O[C@H]2[C@H]1O`, the inhibition turned out to be 4.67%. For `CN(C)C(=O)n1nnnc1Cc1ccc(-c2ccccc2)cc1` the value was 26.8%; for `CC(C)c1ccc(CC(=O)N2CCC[C@@H](c3cccc(OC(C)(C)C(=O)O)c3)C2)cc1`, 24.2%; for `C=CC(C)(C)c1cc(/C=C/C(=O)c2ccc(O)cc2)c(OC)cc1O`, 75.1%. For the compound `O=C1Nc2ccccc2/C1=C1/Nc2ccccc2/C1=N\O`, the inhibition came out at 100%. For `O=C(NC1CCNCC1)c1n[nH]cc1NC(=O)c1c(Cl)cccc1Cl` the value was 42.4%; for `CC[N+](CC)(CC)CCOc1ccc(/C=C/c2ccccc2)cc1`, -4.16%; for `C[C@@H](c1nc(-c2ccc(C#N)cc2)cs1)[C@](O)(Cn1cncn1)c1ccc(F)cc1F`, 13.6%.

Consider `CCOC(=O)c1c(C)n(C)c2ccc(O)cc12`, for which the inhibition stood at 60.5%. Next, `O=C(O)c1cc(O)c2c(Cl)cc(Cl)cc2n1`: 6.69%; `COc1ccc(C(=O)Nc2sc3c(c2C(N)=O)CCCC3)cc1OC`: 31.6%; `CC(C)(C)c1ccc(CN(Cc2cccc(OCC(=O)O)c2)S(=O)(=O)c2cccnc2)cc1`: 3.1%. Take `N=C(N)NCc1cccc(I)c1`: the inhibition was determined as 13.7%.

For `CCN(CC)C(C)CN1c2ccccc2Sc2ccccc21` (centres undefined), the inhibition is 11.7%.

Take `Cc1sc2c(c1C)C(c1ccc(Cl)cc1)=N[C@@H](CC(=O)Nc1ccc(OCCOCCOCCOCCNc3cccc4c3C(=O)N(C3CCC(=O)NC3=O)C4=O)cc1)c1nnc(C)n1-2` (some centres undefined): the inhibition was 9.19%.

As for `CCOc1ccc(NC(C)=O)cc1`, the inhibition is -4.35%. For `CN1C(=O)/C(=C2/C(=O)Nc3ccccc32)c2ccccc21` the value was 32.9%; for `Nc1cc(F)ccc1NC(=O)/C=C/c1cnn(C/C=C/c2ccccc2)c1`, 12.4%. For the compound `NC(=O)c1cnc2[nH]ccc2c1N[C@H]1C2CC3CC1C[C@](O)(C3)C2`, the inhibition was 15.9%. For `CCCCCCCCCCCCCCCC[N+](C)(C)Cc1ccccc1` the value was 36.2%; for `COc1ccc(-c2sc(NC(=O)C(C)(C)C)nc2C)cc1S(=O)(=O)Nc1ccc(O)cc1`, -1.39%.

Turning to `CCNC(=O)N1CCN(CCCC(c2ccc(F)cc2)c2ccc(F)cc2)CC1`, the inhibition is -5.99%. As for `Cc1nn(C)c2c1C(c1ccc(C(F)(F)F)cc1)C(C#N)=C(N)O2` (centres undefined), the inhibition was 27.3%. `c1ccc(-c2ccc(CNc3nc(-c4ccccn4)nnc3-c3ccccc3)cc2)cc1`: the inhibition was 58.9%. Next, `COc1cc(C[C@H](C)[C@H](C)Cc2ccc3c(c2)OCO3)ccc1O`: 0.28%; `O=c1n(CC2CO2)c(=O)n(CC2CO2)c(=O)n1CC1CO1` (centres undefined): 21.5%; `Cc1ccc2nc(NCCN)c3ncc(C)n3c2c1`: 4.14%. Turning to `CC(C)C[C@H](N)C(=O)O`, the inhibition was 5.48%. For `CC/C(=C(\c1ccc(O)cc1)c1ccc(OCCNC)cc1)c1ccccc1` the value was -4.99%.
